# Reference: the supplement of paper PMC7156485
# ± gives the standard deviation of the averaged measurements.
# Tested on: TDF
# Assay: cell number relative to DMSO (% of DMSO); higher = more cells (less growth inhibition / toxicity)
# Conditions: concentration: 10 µM; 24 h
# Outline: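 Cells were seeded at 800 per well in 384-well plates with RPMI containing 10% FBS; both HCC1569 and TDF lines were used. Compounds were added at 10 µM for 24 h at 37 °C, in triplicate, before fixation in 3.7% formaldehyde and staining with a rabbit anti-H1.0 antibody, an AlexaFluor 647 secondary and DAPI. H1.0 nuclear intensity or cell number is reported as percent of the plate control using the median of replicates, and HCC1569 values were smoothed for positional effects.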
# 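Also: TDF denotes transformed human dermal fibroblasts of mesenchymal origin.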
row,SMILES,cell number
1,CC1CN(C2CCC(C#N)(c3ccc(F)cc3)CC2)CCC1(C(=O)O)c1ccccc1.Cl (stereo unspecified) [Levocabastine.HCl],103
2,CC(=O)OCC1=C(C(=O)[O-])N2C(=O)C(NC(=O)CCCC(N)C(=O)[O-])C2SC1.[Zn+2] (stereo unspecified) [Cephalosporin C zinc salt],101
3,Cc1c(N)nc(C(CC(N)=O)NCC(N)C(N)=O)nc1C(=O)NC(C(=O)NC(C)C(O)C(C)C(=O)NC(C(=O)NCCc1nc(-c2nc(C(=O)NCCC[S+](C)C)cs2)cs1)C(C)O)C(OC1OC(CO)C(O)C(O)C1OC1OC(CO)C(O)C(OC(N)=O)C1O)c1cnc[nH]1.O=S(=O)([O-])O (stereo unspecified) [Bleomycin sulfate],99.4
4,CNC(=O)Oc1ccc2c(c1)C1(C)CCN(C)C1N2C.CNC(=O)Oc1ccc2c(c1)C1(C)CCN(C)C1N2C.O=S(=O)(O)O (stereo unspecified) [Physostigmine sulfate],102
5,Oc1ccc2c3c1OC1C(O)CCC4(O)C(C2)N(CC2CCC2)CCC314 (stereo unspecified) [Nalbuphine],105
6,NC(C(=O)O)c1cc(=O)[nH]o1 (racemic),103
7,C=CCN1CCC23c4c5ccc(O)c4OC2C(=O)CCC3(O)C1C5.Cl (stereo unspecified) [Naloxone hydrochloride],98.9
8,CC(=O)NC1CN2CCC(O)C2C(O)C1O (stereo unspecified) [6-Acetamido-6-deoxy-castanospermine],103
9,C=C(C)C1CNC(C(=O)O)C1CC(=O)O (stereo unspecified) [Kainic acid],108 ± 3
10,"CN1CC(CO)CC2c3cccc4[nH]cc(c34)CC21 (stereo unspecified) [9,10-Dihydrolysergol]",98.2
11,CCCN1CC(CSC)CC2c3cccc4[nH]cc(c34)CC21.CS(=O)(=O)O (stereo unspecified) [Pergolide methanesulfonate],98.2
12,COc1ccc2c(c1)=NC1=C(C)NCCC=21 [Harmaline],103
13,"CC12NC(Cc3ccccc31)c1ccccc12.O=C(O)C=CC(=O)O (single isomer, unassigned; (+)) [(+)-MK-801 hydrogen maleate]",99
14,CCC1CN2CCc3cc(OC)c(OC)cc3C2CC1CC1NCCc2cc(OC)c(OC)cc21.Cl.Cl (stereo unspecified) [Emetine dihydrochloride hydrate],20.6
15,O=S1(=O)N(CCN2CC=C(c3c[nH]c4cc(F)ccc34)CC2)c2cccc3c2N1CCC3,107
16,CCC12C=CCN3CCC4(c5ccc(OC)cc5N(C)C4C(O)(C(=O)OC)C1OC(C)=O)C32 (stereo unspecified) [Vindoline],91.6
17,Cl.c1ccc2sc(C3(N4CCCCC4)CCCCC3)cc2c1 [BTCP hydrochloride],106
18,CN1CC(CO)C=C2c3cccc4[nH]cc(c34)CC21 (stereo unspecified) [Lysergol],106
19,CCCN(CCC)C1CCc2c(F)ccc(O)c2C1.Cl (stereo not drawn) [R(+)-UH-301 hydrochloride],109
20,CS(=O)(=O)O.Oc1ccc2c3c1OC1c4oc5ccccc5c4CC4(O)C(C2)N(CC2CC2)CCC314 (stereo unspecified) [Naltriben methanesulfonate],105
21,CCC(C)C(=O)OC1C(O)C2C(CN3CC(C)CCC3C2(C)O)C2CC34OC5(O)C(OC(=O)C(C)(O)C(C)O)CCC3(C)C5C(OC(C)=O)C(OC(C)=O)C4C21O (stereo unspecified) [Protoveratrine B],97.9
22,CC1(O)CC23CC(O)C4(O)C(CC(O)C4(C)C)C(C)(O)C2CCC1C3O (stereo unspecified) [Grayanotoxin III],102
23,CC(C)(C)NCC(O)c1ccccc1Cl (stereo unspecified) [Tulobuterol],101
24,Cc1cc(C(=O)CN2CCCC2)c(C)n1-c1ccc(F)cc1,102
25,O=C1NC(=O)c2c1c1c3ccccc3[nH]c1c1[nH]c3ccccc3c21,126
26,OCC1CCCN2CCCCC12 (stereo unspecified) [Lupinine],104
